Results reported in PubChem BioAssay (EPA / NIEHS).
Active and inactive are the calls of the source. How the source made its calls: active means hit-call score of the fitted dose curve at least 0.9, where 1 is the maximum; inactive means score below 0.9.

Key:
[1] = Tanguay_ZF_120hpf_CRAN: Oregon State University Tanguay Lab 120 Hour Post-fertilization zebrafish Assay for Craniofacial Malformation (AID 2284397)
How it was run: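 Scoring of craniofacial malformation as a binary endpoint was done at 120 hpf by brightfield microscopy and was not done in dead embryos. Exposure was static, starting at 6 hpf, in dechorionated wild-type embryos held singly at 28C with 0.64% DMSO final.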

[2] = Tanguay_ZF_120hpf_MORT: Oregon State University Tanguay Lab 120 Hour Post-fertilization zebrafish Assay for Mortality (AID 2284399)
How it was run: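 Mortality, recorded present/absent via brightfield imaging at 24 and 120 hpf, in 5D zebrafish embryos exposed statically from 6 hpf after pronase chorion removal. Exposure at 28C, 0.64% DMSO vehicle, DMSO baseline.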

[3] = Tanguay_ZF_120hpf_EDEM: Oregon State University Tanguay Lab 120 Hour Post-fertilization zebrafish Assay for Edema Malformation (AID 2284400)
How it was run: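 Edema recorded as a binary endpoint under brightfield at 120 hpf, excluding embryos that died. Exposure was static, sealed, 28C, from 6 hpf in dechorionated wild-type larvae, final DMSO 0.64%, DMSO as baseline.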

[4] = Tanguay_ZF_120hpf_BRN: Oregon State University Tanguay Lab 120 Hour Post-fertilization zebrafish Assay for Brain Region Malformation (AID 2284402)
How it was run: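 Binary brightfield scoring of brain malformation at 120 hpf in 5D wild-type larvae, chorion removed with pronase at 4 hpf. Static exposure began at 6 hpf, 28C, sealed plates, DMSO 0.64% (vol/vol) as vehicle baseline.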

[5] = Tanguay_ZF_120hpf_TCHR: Oregon State University Tanguay Lab 120 Hour Post-fertilization zebrafish Assay for Touch Responsive (AID 2284403)
How it was run: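 Binary touch-response calls are made at 120 hpf in 5D wild-type zebrafish larvae. These larvae were dechorionated with pronase and exposed singly from 6 hpf in sealed, dark plates at 28 °C with 0.64% DMSO final; dead embryos are excluded.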

[6] = CCTE_Padilla_ZF_Score.Craniofacial: CCTE's 144 Hour Post-fertilization zebrafish Assay Score for Craniofacial Malformation, Padilla Lab (AID 2284405)
How it was run: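 Craniofacial defects were scored at 6 dpf by two blinded observers using stereomicroscopy. Exposure of wild-type embryos began at 6–8 hpf in sealed wells of 10% Hanks' solution at 26C, with chemical removed by rinsing at 5 dpf.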

[7] = CCTE_Padilla_ZF_Score.Edema: CCTE's 144 Hour Post-fertilization zebrafish Assay Score for Edema Malformation, Padilla Lab (AID 2284406)
How it was run: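 Edema scored at 6 dpf by two blinded observers under a stereo microscope, in single outbred wild-type larvae exposed from 6-8 hpf in sealed wells (Hanks', 26C, 14:10 h light) and chemical-free after a 5 dpf rinse.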

[8] = CCTE_Padilla_ZF_Score.Spine: CCTE's 144 Hour Post-fertilization zebrafish Assay Score for Spine Malformation, Padilla Lab (AID 2284407)
How it was run: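 Spine malformation scored at 6 dpf by two independent blinded observers under stereomicroscope, after static sealed exposure from 6–8 hpf at 26C in Hanks' solution with rinse on 5 dpf. Positive-direction fit against DMSO control.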

[9] = CCTE_Padilla_ZF_Score.Swim_bladder: CCTE's 144 Hour Post-fertilization zebrafish Assay Score for Swim Bladder Malformation, Padilla Lab (AID 2284408)
How it was run: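 Swim bladder inflation scored at 6 dpf by two blinded observers under a stereo microscope. Exposure ran from 6–8 hpf in sealed wells of 10% Hanks' at 26C, with rinsing at 5 dpf; DMSO served as baseline.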

[10] = CCTE_Padilla_ZF_Score.Position: CCTE's 144 Hour Post-fertilization zebrafish Assay Score for Position, Padilla Lab (AID 2284409)
How it was run: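 Wild-type zebrafish embryos (with chorions) exposed singly from 6–8 hpf in sealed wells of Hanks' solution at 26C, rinsed at 5 dpf. At 6 dpf, blinded assessors scored abnormal water-column position by brightfield stereomicroscopy, relative to DMSO.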

[11] = CCTE_Padilla_ZF_Score.Living: CCTE's 144 Hour Post-fertilization zebrafish Assay Score for Viability, Padilla Lab (AID 2284410);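 further: larval death at 6 dpf judged by absent heartbeat or coagulation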
How it was run: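 Mortality at 6 dpf, judged as absent heartbeat or coagulation by two blinded observers, after sealed static exposure beginning at 6–8 hpf at 26C. Larvae were rinsed free of chemical at 5 dpf, and activity was fitted relative to DMSO.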

[12] = CCTE_Padilla_ZF_Score.General: CCTE's 144 Hour Post-fertilization zebrafish Assay Score for General Malformation, Padilla Lab (AID 2284411)
How it was run: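 Malformation, death and hatching were scored at 6 dpf by two blinded observers under a stereo microscope. Embryos were dosed singly from 6-8 hpf in sealed plates of 10% Hanks' at 26C and rinsed on 5 dpf; DMSO baseline.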

[13] = CCTE_Padilla_ZF_Score.Tail: CCTE's 144 Hour Post-fertilization zebrafish Assay Score for Tail Malformation, Padilla Lab (AID 2284414)
How it was run: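 Tail malformations were scored at 6 dpf by two blinded assessors under a stereo microscope. Chorionated embryos had been exposed from 6-8 hpf in sealed wells of 10% Hanks' at 26 C, then rinsed free of chemical at 5 dpf.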

[14] = CCTE_Padilla_ZF_Score.Any: CCTE's 144 Hour Post-fertilization zebrafish Assay Score for Any Mortality or Malformation, Padilla Lab (AID 2284416)
How it was run: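 Wild-type zebrafish embryos with chorions, one per well in 10% Hanks' from 6–8 hpf, dosed in sealed plates at 26 C, 14:10 h light:dark; rinsed at 5 dpf; blinded scoring at 6 dpf for death or malformation, versus DMSO.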

[15] = Tanguay_ZF_120hpf_ANY: Oregon State University Tanguay Lab 120 Hour Post-fertilization zebrafish Assay for Any Mortality and Malformation (AID 2284404)
How it was run: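 Dechorionated Tropical 5D wild-type embryos, one per well from 6 hpf, static exposure in sealed, dark plates at 28C until 120 hpf, 0.64% DMSO final. Brightfield scoring of mortality and malformations as binary presence/absence, pooling 13 morphology endpoints.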

[16] = CCTE_Padilla_ZF_Score.Blood_pooling: CCTE's 144 Hour Post-fertilization zebrafish Assay Score for Blood Pooling, Padilla Lab (AID 2284415)
How it was run: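 Blood pooling was scored at 6 dpf under a stereo microscope by two blinded assessors, fitted upward against DMSO. Single embryos were dosed at 6–8 hpf in 10% Hanks', kept sealed at 26C (14:10 h cycle) and rinsed at 5 dpf.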

[17] = Tanguay_ZF_120hpf_AXIS: Oregon State University Tanguay Lab 120 Hour Post-fertilization zebrafish Assay for Axial Malformation (AID 2284398)
How it was run: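 Scoring was binary (present or absent) for body-axis defects, judged by brightfield imaging at 120 hpf in surviving larvae. Exposure was static at 28C from 6 hpf in chorion-free 5D wild-type embryos, with 0.64% DMSO vehicle.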

Measured: AC50

CC(C)(C)C(=O)CC(=O)C(F)(F)C(F)(F)C(F)(F)F
active: [6] 30.3 µM | [7] 27.5 µM | [9] 27 µM | [10] 29 µM | [11] 32.8 µM | [12] 26.4 µM | [14] 26.6 µM
inactive: [1] | [2] | [3] | [4] | [5] | [8] | [13]

FC(F)(F)C(F)(F)CNCC(F)(F)C(F)(F)F
active: [9] 0.00275 µM | [14] 0.00326 µM
not listed: [6] | [7] | [13] | [17]
inactive: all other assays above

FC(F)(F)C(F)(F)C(F)(F)CI
not listed: [6] | [7] | [15] | [16] | [17]
inactive: all other assays above

O=C(CC(=O)C(F)(F)C(F)(F)F)C(F)(F)F
not listed: [6] | [13] | [15] | [17]
inactive: all other assays above

O=S(=O)(OCCOC(F)(F)F)C(F)(F)F
not listed: [7] | [13] | [15] | [16] | [17]
inactive: all other assays above

O=C(O)C(F)(OC(F)(F)C(F)(OC(F)(F)C(F)(OC(F)(F)C(F)(F)C(F)(F)F)C(F)(F)F)C(F)(F)F)C(F)(F)F (stereo not drawn)
not listed: [6] | [7] | [15] | [16] | [17]
inactive: all other assays above

C=CC(F)(F)C(F)(F)C(F)(F)C(F)(F)C(F)(F)C(F)(F)C(F)(F)C(F)(F)C=C
inactive: [1] | [2] | [3] | [4] | [5]

O=C(O)C(F)(F)C(F)(F)C(F)(F)C(F)(F)F
not listed: [6] | [7] | [13] | [16]
inactive: all other assays above

O=C(O)C(F)(F)C(F)(F)C(F)(F)F
not listed: [7] | [13] | [15] | [16]
inactive: all other assays above

C=C(C)C(=O)OCC(F)(F)C(F)(F)C(F)(F)F
not listed: [6] | [7] | [13] | [16]
inactive: all other assays above

OCCCC(F)(F)C(F)(F)C(F)(F)F
not listed: [7] | [15] | [16] | [17]
inactive: all other assays above

CCO[Si](CCC(F)(F)C(F)(F)C(F)(F)C(F)(F)C(F)(F)C(F)(F)F)(OCC)OCC
not listed: [6] | [17]
inactive: all other assays above
